Results taken from the OligoGym collection.

The sequences below were run against TMEM218 (assay: pooled miR-30 sensor sort-seq; sequence = guide strand). Conditions: shRNA.
Note: reference of the scale not given here.

| Sequence | sensor-assay potency score (higher = more potent) |
| --- | --- |
| TTAACTTCCACTTCTGGGGCTG | 0.528 |
| AATCTTAACTTCCACTTCTGGG | -0.603 |
| TCTTAACTTCCACTTCTGGGGC | -0.618 |
| AACATAATGGATTAAAACCAAG | -1.68 |
| AAAGCCAGCAGGACATAGCGGC | -0.627 |
| AAAAGCAACAGAACTGATGTGA | 0.455 |
| ATCTTAACTTCCACTTCTGGGG | -0.795 |
| ATGTGATGATCACAGCACCGAA | -1.69 |
| TAACTTCCACTTCTGGGGCTGG | -0.428 |
| TGTGATGATCACAGCACCGAAG | -0.957 |
| ATCCACAATCTTAACTTCCACT | -0.762 |

The sequences below were run against TMEM229B in the same assay as above. Conditions: shRNA.

| Sequence | sensor-assay potency score (higher = more potent) |
| --- | --- |
| TCGAACTGGGAGTAGTCCCAGG | -0.884 |
| TGAAGTCAAAGTCGAACTGGGA | -0.249 |
| TGGCATACAGGTACCAGCGGGA | -0.837 |
| TCACCTCGCAGAAGTAGCCGTG | -0.46 |
| TCCACGATGAGGATGGAGGTGC | -1.19 |
| ATGGCATACAGGTACCAGCGGG | -1.1 |
| TCCTTGTCGAAGCGGAGGCGGA | -1.59 |
| AACTCCCACAGGTAGGTCCAGA | -1.06 |
| TTGCGGATGATGAACTGCTCCA | -0.427 |
| ATCACCTCGCAGAAGTAGCCGT | -0.867 |
| AAGTTCACCACGAACTCCCAGG | -0.691 |
| TCAGCGTCCTTGTCGAAGCGGA | -0.896 |

What follows are sequences tested against TMEM22 in the same assay as above. Conditions: shRNA.

| Sequence | sensor-assay potency score (higher = more potent) |
| --- | --- |
| TAACACACAACTAACACAGATA | -0.611 |
| TTTCTTTGGATTTTCCTCCATA | -0.74 |
| TAGTATTTCCTGGTAGTCCTGC | -0.0251 |
| TAAAAGAAGAGTCGTAATCTGT | -0.127 |
| TTGTCCAATCTCATTGATCATT | -1.19 |
| ATTGTCTTCATCAACAATGTTT | -0.906 |
| TTTTTTTCTGCAAAGCTCTGGA | 0.243 |
| TTAACAAAGAATTGTCTTCATC | -1.39 |
| TTCACCATCACTGTGTTGGGAT | 0.611 |
| TTGATCATTGGGTCTTCTGTTG | -0.772 |
| TATAACACAAAAGACATTCATA | -0.457 |

The sequences below were run against TMEM231 in the same assay as above. Conditions: shRNA.

| Sequence | sensor-assay potency score (higher = more potent) |
| --- | --- |
| TAGCATTAATCACAAATGGAGC | -1.05 |
| TTCTGAAACACGAAGATCTTGA | 0.224 |
| TCTCTAGTCGAAACGAGCGGGA | -0.413 |
| TTAAAATGTAACATGTCCGTCT | 0.405 |
| TTCTCTAGTCGAAACGAGCGGG | 0.0646 |
| TTCTTCTCTAGTCGAAACGAGC | -1.58 |
